A number with no mark means an inactive call. Inconclusive results are not listed. Where a call stands in place of a potency, no number is given. Activity calls are given as the source filed them. Unless noted, calls come from the whole dose curve; as a rule, active = well fitted curve in the direction sought with a large enough effect in the repeat runs; inconclusive = weak or mixed curves; inactive = no such curve, though single readings can be large; an effect the other way counts as inactive or inconclusive.
Legend:
[1] = target: Thyrotropin receptor (Homo sapiens) (UniProt P16473); experiment: qHTS assay to identify small molecule agonists of the thyroid stimulating hormone receptor (TSHR) signaling pathway (AID 1224843; calls by dose curve; note: nearly all actives have a fitted effect of over 45% in size)
How it was run: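 HEK293 cells stably bearing the thyrotropin receptor were plated at 800 cells/well and challenged with compound (30 min, RT). Accumulated cAMP was quantified via cAMP-d2 competing for cryptate-tagged antibody.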

[2] = qHTS assay to identify small molecule agonists of the hypoxia (HIF-1) signaling pathway - cell viability counter screen (AID 1224844; calls by dose curve; note: nearly all actives have a fitted effect of over 50% in size)
How it was run: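 ME-180 HRE-bla cells, 2,000/well, 0.5% dialyzed FBS; 5 hr settle, 17 hr compound at 37C/5% CO2; CCF4-AM reporter read first, then CellTiter-Glo luminescence after 30 min RT.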

[3] = qHTS assay to identify small molecule agonists of H2AX (AID 1224845; active = well fitted activation curve with a large enough effect in the signal ratio in the repeat runs, not every such curve was filed as active; the % refers to the signal ratio)
How it was run: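 Phospho-H2AX Ser139 measured by HTRF (ex 320 nm; em 665 and 620 nm) after 24 hr antibody incubation. Compounds, 15 concentrations, 0.76% DMSO, were applied to CHO-K1 cells for 3hr at 37C before lysis.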

[4] = qHTS assay to identify small molecule agonists of the hypoxia (HIF-1) signaling pathway (AID 1224846; active = well fitted activation curve with a large enough effect in the signal ratio in the repeat runs, not every such curve was filed as active; the % refers to the signal ratio)
How it was run: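 Cell line: CellSensor HRE-bla ME-180; 2,000 cells/well; 0.5% dialyzed FBS; 5 h preincubation; DMSO compound pin transfer; 17 h, 37C, 5% CO2; CCF4-AM added; bla FRET signal scored for activation.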

[5] = qHTS assay to identify small molecule agonists of H2AX - cell viability counter screen (AID 1224847; calls by dose curve;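 note: wild-type CHO-K1 cells; top concentration of the series differs between compounds; nearly all actives have a fitted effect of over 30% in size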)
How it was run: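 After overnight plating of 1000 CHO-K1 cells per well, a 15-concentration compound series was applied for 3 hr at 37C. Luminescence from CellTiter-Glo, read following 30 min at room temperature, reflected cell viability.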

[6] = qHTS RealTime-Glo MT Cell Viability Assay in HepG2 cells - 24 hour (AID 1224867); note: nearly all actives have a fitted effect of over 50% in size
How it was run: (§1)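 HepG2 cells were seeded at 600 cells/well together with NanoLuc luciferase and a cell-permeant prosubstrate, preincubated 5 h at 37 C/5% CO2, then pin-dosed with compounds in DMSO. Nonlytic luminescence from viable cells was read at each time point.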

[7] = qHTS RealTime-Glo MT Cell Viability Assay in HEK293 cells - 32 hour (AID 1224868); note: top concentration of the series differs between compounds; nearly all actives have a fitted effect of over 50% in size
How it was run: (§2)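 HEK293 cells were seeded at 600 cells/well together with NanoLuc luciferase and cell-permeant prosubstrate, preincubated 5 h at 37 C/5% CO2, then given compound in DMSO by pintool. Luminescence from viable-cell prosubstrate reduction was read repeatedly over 40 h.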

[8] = A CellTox Green Cytotoxicity Assay to monitor cytotoxicity in HEK293 cells - 0 hour (AID 1224869); note: nearly all actives have a fitted effect of over 50% in size
How it was run: (§3)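 Nonlytic real-time cytotoxicity: HEK293 + CellTox Green reagent plated, 5 h preincubation, pintool compound addition (23 nL in DMSO), 37 C for 40 h, fluorescence measured at successive time points.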

[9] = qHTS RealTime-Glo MT Cell Viability Assay in HepG2 cells - 40 hour (AID 1224870); note: nearly all actives have a fitted effect of over 50% in size
How it was run: (§4)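 Real-time viability: cells seeded at 600 per well together with NanoLuc and cell-permeant prosubstrate, compounds added after 5 h incubation. Luminescence tracked at 0, 8, 16, 24, 32 and 40 h of exposure.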

[10] = A CellTox Green Cytotoxicity Assay to monitor cytotoxicity in HEK293 cells - 40 hour (AID 1224871); note: nearly all actives have a fitted effect of over 45% in size
How it was run: as §3

[11] = qHTS RealTime-Glo MT Cell Viability Assay in HEK293 cells - 16 hour (AID 1224872)
How it was run: as §2

[12] = qHTS RealTime-Glo MT Cell Viability Assay in HepG2 cells - 8 hour (AID 1224873); note: nearly all actives have a fitted effect of over 55% in size
How it was run: as §4

[13] = qHTS RealTime-Glo MT Cell Viability Assay in HEK293 cells - 40 hour (AID 1224874); settings: RealTime-Glo luminescence; max response: hits give low values; note: nearly all actives have a fitted effect of over 50% in size
How it was run: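 Cells were seeded together with NanoLuc luciferase and a prosubstrate that viable cells reduce to a luciferase substrate. After a 5 h incubation at 37 C/5% CO2, compounds were added and luminescence was measured repeatedly during 40 h of treatment.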

[14] = A CellTox Green Cytotoxicity Assay to monitor cytotoxicity in HEK293 cells - 24 hour (AID 1224875); note: nearly all actives have a fitted effect of over 45% in size
How it was run: as §3

[15] = A CellTox Green Cytotoxicity Assay to monitor cytotoxicity in HepG2 cells - 16 hour (AID 1224876); note: nearly all actives have a fitted effect of over 45% in size
How it was run: (§5)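 Read-out is fluorescence of a cyanine dye excluded from live cells that stains DNA of dead HepG2 cells, with signal proportional to cytotoxicity. Plates were read at 0, 8, 16, 24, 32 and 40 h after compound addition.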

[16] = qHTS RealTime-Glo MT Cell Viability Assay in HepG2 cells - 32 hour (AID 1224877); note: nearly all actives have a fitted effect of over 55% in size
How it was run: as §1

[17] = A CellTox Green Cytotoxicity Assay to monitor cytotoxicity in HepG2 cells - 24 hour (AID 1224878); note: nearly all actives have a fitted effect of over 45% in size
How it was run: as §5

[18] = A CellTox Green Cytotoxicity Assay to monitor cytotoxicity in HepG2 cells - 40 hour (AID 1224879); note: nearly all actives have a fitted effect of over 40% in size
How it was run: as §5

[19] = qHTS assay to identify small molecule antagonists of the estrogen related receptor (ERR) signaling pathway from Tox21 library (AID 1224848); note: nearly all actives have a fitted effect of over 50% in size
How it was run: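 Reading was by luminescence 30 min after ONE-Glo addition. Before that, ERR cells at 2,000 per well had rested 6 h at 37 C/5% CO2 and then received pin-tooled compounds in DMSO for 18 h at 37 C.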

[20] = qHTS assay to identify small molecule agonists of the estrogen related receptor (ERR) signaling pathway from Tox21 library (AID 1224849; calls by dose curve; note: nearly all actives have a fitted effect of over 15% in size); settings: ERR reporter cell line, ONE-Glo luciferase, 18 h; at 92.4 µM (top of the series) unless noted
How it was run: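 ERR cells, 6 h pre-incubation 37 C/5% CO2; cpd in DMSO pinned; 18 h 37 C; ONE-Glo added, 30 min RT; luminescence read. Agonist mode, qHTS.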

Chain of Thyrotropin receptor (Homo sapiens) (P16473 whole entry, looked up): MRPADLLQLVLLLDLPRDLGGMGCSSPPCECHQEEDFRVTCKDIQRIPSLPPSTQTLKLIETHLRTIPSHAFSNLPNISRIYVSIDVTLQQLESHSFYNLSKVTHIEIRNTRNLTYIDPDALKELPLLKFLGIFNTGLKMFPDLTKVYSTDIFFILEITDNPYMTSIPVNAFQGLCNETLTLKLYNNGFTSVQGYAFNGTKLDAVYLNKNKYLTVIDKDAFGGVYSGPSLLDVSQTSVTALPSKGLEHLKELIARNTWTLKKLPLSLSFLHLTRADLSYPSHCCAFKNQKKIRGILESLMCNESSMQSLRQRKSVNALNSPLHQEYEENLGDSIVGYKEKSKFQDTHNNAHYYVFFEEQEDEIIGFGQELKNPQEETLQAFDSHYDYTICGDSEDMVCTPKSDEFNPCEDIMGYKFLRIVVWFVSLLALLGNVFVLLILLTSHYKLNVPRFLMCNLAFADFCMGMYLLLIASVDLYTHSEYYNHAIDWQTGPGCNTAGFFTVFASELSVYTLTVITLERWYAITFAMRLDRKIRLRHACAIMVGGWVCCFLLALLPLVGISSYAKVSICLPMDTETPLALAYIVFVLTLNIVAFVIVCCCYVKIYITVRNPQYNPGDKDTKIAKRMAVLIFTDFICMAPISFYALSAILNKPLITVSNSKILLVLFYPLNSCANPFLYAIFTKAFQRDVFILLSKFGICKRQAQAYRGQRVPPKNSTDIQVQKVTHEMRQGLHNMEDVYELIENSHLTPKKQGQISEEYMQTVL

| SMILES | Potency [1] | Potency [2] | Potency [3] | outcome [4] | Potency [5] | Potency [6] | Potency [7] | Potency [8] | Potency [9] | Potency [10] | Potency [11] | Potency [12] | max response [13] | Potency [14] | Potency [15] | Potency [16] | Potency [17] | Potency [18] | Potency [19] | activity change, positive = activation [20] |
| --- | --- | --- | --- | --- | --- | --- | --- | --- | --- | --- | --- | --- | --- | --- | --- | --- | --- | --- | --- | --- |
| CNC(=O)c1cnn(-c2nc(N)c3ncn([C@@H]4O[C@H](CO)[C@@H](O)[C@H]4O)c3n2)c1 | inactive | inactive | inactive | inactive | inactive | inactive | inactive | inactive | inactive | inactive | inactive | inactive | 4.42% | inactive | inactive | inactive | inactive | inactive |  |  |
| NC1[C@H]2CN(c3nc4c(cc3F)c(=O)c(C(=O)O)cn4-c3ccc(F)cc3F)C[C@@H]12 (stereo not given in full) | inactive | inactive | inactive | inactive | inactive | inactive | inactive | inactive | inactive |  | inactive | inactive | -27.4% |  |  | inactive | inactive | inactive | inactive | 59.2% [at 42.5 µM] (active) |
| CCOC(=O)/C=C/C(=O)OCC | inactive | inactive | inactive | inactive | inactive | inactive | inactive | inactive | inactive | inactive | inactive | inactive | 11.5% | inactive | inactive | inactive | inactive | inactive | inactive | 6.14% |

— PubChem BioAssay (Tox21)
